# Assay results published in PubChem BioAssay.
# Activity calls are given as the source filed them. Unless noted, no stated cut-off is given here; in the data, active means inhibition above about 80%; inactive means the rest.
# Tests used:
# [1] = growth inhibition, single agent or in combination, cell-based, chromothripsis tumors, cisplatin or BGB combos (AID 1671449); conditions: LFS_MB_P medulloblastoma cells;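 further: cells exposed for 96 hours; 0% = vehicle DMSO and 100% = killing by high DMSO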
# [2] = growth inhibition, single agent and combos, cell-based, chromothripsis tumors, cisplatin or BGB combos (AID 1671450); conditions: HDN33 neuroblastoma cells, stronger effect = higher value;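 further: cells exposed to compound for four days; 0% = vehicle DMSO and 100% = cell killing by high DMSO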
# [3] = growth inhibition, single agents and combos, ICB984, cell-based, cisplatin or BGB combos, synergistic combos for chromothripsis tumors (AID 1671451; call rule not given here;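 further: cells exposed for 96 hours before readout; 0% = vehicle DMSO and 100% = killing by high DMSO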); conditions: ICB984 medulloblastoma cells, drug combinations, stronger effect = higher value
# [4] = growth inhibition, single agents and combos, LFS_MB_1R, cell-based, cisplatin or BGB combos, synergistic combos for chromothripsis tumors (AID 1671452); conditions: LFS_MB_1R medulloblastoma cells, stronger effect = higher value;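 further: cells exposed for 96 hours before readout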
# [5] = growth inhibition, single agents and combos, HTB85, cell-based, BGB or cisplatin IC20 combos, synergistic combos for chromothripsis tumors (AID 1671453); conditions: HTB85 osteosarcoma cells, drug combinations, stronger effect = higher value;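 further: cells exposed for 96 hours before readout; 0% = vehicle DMSO and 100% = high DMSO killing control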
# [6] = growth inhibition, single agents and combos, CRL2098, cell-based, BGB or cisplatin IC20 combos, synergistic combos for chromothripsis tumors (AID 1671454); conditions: CRL2098 osteosarcoma cells, drug combinations, stronger effect = higher value;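 further: cells exposed for 96 h before readout; 0% = vehicle DMSO and 100% = killing by high DMSO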
# [7] = growth inhibition, single agents and combos, HD-MB03, cell-based, BGB or cisplatin IC20 combos, synergistic combos for chromothripsis tumors (AID 1671455; in the data active means inhibition above about 83%;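 further: 0% = vehicle DMSO and 100% = high DMSO as cytotoxic control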); conditions: HD-MB03 medulloblastoma cells, stronger effect = higher value
# [8] = growth inhibition, single agents and combos, UWB1.289, cell-based, BGB or cisplatin combos, synergistic combos for chromothripsis tumors (AID 1671456); conditions: UWB1.289 ovarian carcinoma cells, stronger effect = higher value;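 further: cells exposed to compound for four days; 0% = vehicle DMSO and 100% = killing by high DMSO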
# [9] = growth inhibition, single agents and combos, LFS_MB_2R, cell-based, cisplatin combos, synergistic combos for chromothripsis tumors (AID 1671457); conditions: LFS_MB_2R medulloblastoma cells, stronger effect = higher value;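 further: cells exposed to compound for four days before readout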
# [10] = growth inhibition, MDA-MB-436, cell-based, BGB or cisplatin combos, synergistic combos for chromothripsis tumors (AID 1671458; call rule not given here;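 further: cells exposed for 96 hours; 0% = vehicle DMSO and 100% = killing by high DMSO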); conditions: MDA-MB-436 breast carcinoma growth inhibition, drug combinations, stronger effect = higher value
# [11] = UWB1.289_BRCA1 ovarian cancer growth, cell-based, BGB or cisplatin combinations (AID 1671459); conditions: UWB1.289 BRCA1 ovarian carcinoma, drug combinations, stronger effect = higher value
# [12] = drug combination toxicity in non-malignant astrocytes – cell-based, BGB or cisplatin IC20 combos, cytotoxicity control for chromothriptic childhood tumor combination screen (AID 1671460); conditions: Human astrocytes, viability inhibition, drug combinations, at 0.5 µM, stronger effect = higher value;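 further: cells exposed to compounds for 96 hours before viability readout; 0% = vehicle and 100% = killing control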
# [13] = BT084 cell growth, single and combined drugs, ICGC_MB145, cisplatin and BGB IC40 combos (AID 1671461); conditions: BT084 medulloblastoma cells, drug combinations, stronger effect = higher value;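 further: cells exposed to drugs for 96 hours; 0% = vehicle DMSO and 100% = high DMSO full killing control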
# [14] = RCMB18 cell growth, single agent and combined, cisplatin and BGB IC40 combos (AID 1671462); conditions: RCMB18 medulloblastoma cells, stronger effect = higher value;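 further: cells exposed to compound for four days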
# [15] = CRL1545 cell growth, single agent and combined, cisplatin and BGB IC20 combos (AID 1671464); conditions: CRL1545 osteosarcoma cells, stronger effect = higher value;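 further: cells exposed to compound for 96 hours before readout; 0% = vehicle DMSO and 100% = high DMSO killing control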
# [16] = at 0.5 µM, stronger effect = higher value
# [17] = measured here: combination with BGB IC20, at 0.005 µM
# [18] = measured here: combination with BGB IC40, at 0.005 µM
# [19] = measured here: combination with BGB IC40, at 0.05 µM
# [20] = measured here: combination with cisplatin, at 0.5 µM, stronger effect = higher value
# [21] = measured here: combination with cisplatin, at 5 µM, stronger effect = higher value
# [22] = measured here: with BGB IC20 combination, at 0.5 µM
# [23] = measured here: with cisplatin IC20 combination, at 0.5 µM
# [24] = measured here: 5 uM single agent, at 5 µM
# [25] = measured here: combination with cisplatin, at 0.5 µM
# [26] = measured here: combination with cisplatin, at 5 µM
# [27] = measured here: with BGB IC20, at 0.5 µM
# [28] = measured here: with BGB IC20, at 5 µM
# [29] = measured here: with cisplatin IC20, at 0.5 µM
# [30] = measured here: with cisplatin IC20, at 5 µM
# [31] = measured here: combination with BGB at IC20, at 0.5 µM
# [32] = measured here: combination with cisplatin at IC20, at 0.5 µM
# [33] = measured here: combo with BGB at IC20, at 0.5 µM
# [34] = measured here: combo with cisplatin at IC20, at 0.5 µM
# [35] = measured here: inhibition with BGB combination, at 0.05 µM
# [36] = measured here: inhibition with cisplatin combination, at 0.05 µM
# [37] = measured here: BGB combination, at 0.5 µM
# [38] = measured here: BGB combination, at 5 µM
# [39] = measured here: cisplatin combination, at 0.5 µM
# [40] = measured here: cisplatin combination, at 5 µM
# [41] = BGB combination, concentration series, at 5 µM
# [42] = cisplatin combination, concentration series, at 5 µM
# [43] = measured here: combo with BGB IC20
# [44] = measured here: combo with cisplatin IC20
# [45] = cisplatin combination, at 0.5 µM
# [46] = measured here: BGB IC40 combination 0.05 uM, at 0.05 µM
# [47] = measured here: BGB IC40 combination, at 0.05 µM
smiles,measurement,setting,value
CC1CNC(=O)NC1=O (stereo unspecified),inhibition,[1]; [16],-30.6% (inactive)
same,inhibition,[1]; [17],-22%
same,inhibition,[1]; [18],-7.63%
same,inhibition,[1]; [19],-15.7%
same,inhibition,[1]; [20],-39.2%
same,inhibition,[1]; [21],-13.3%
same,inhibition,"[2]; BGB combo, at 5 µM",-40.2%
same,inhibition,[2]; at 0.5 µM,-17.3% (inactive)
same,inhibition,"[2]; cisplatin combo, at 5 µM",-24%
same,inhibition,[2]; [22],-4.75%
same,inhibition,[2]; [23],-15.4%
same,inhibition,"[2]; single agent, at 5 µM",2.08%
same,inhibition,"[3]; BGB IC20 combo, at 0.005 µM",-33.2%
same,inhibition,"[3]; BGB IC40 combo, at 0.005 µM",-36.3%
same,inhibition,"[3]; BGB IC40 combo, at 0.05 µM",-20.7%
same,inhibition,[3]; at 0.5 µM,-43.5% (inactive)
same,inhibition,"[3]; cisplatin combo, at 0.05 µM",-20.7%
same,inhibition,"[3]; cisplatin combo, at 0.5 µM",-62.7%
same,inhibition,"[3]; cisplatin combo, at 5 µM",-40.7%
same,inhibition,[3]; [24],-37.5%
same,inhibition,[4]; at 0.5 µM,-30.6% (inactive)
same,inhibition,[4]; [19],-35.2%
same,inhibition,[4]; [25],5.53%
same,inhibition,[4]; [26],23.2%
same,inhibition,[5]; at 0.5 µM,-31.7% (inactive)
same,inhibition,[5]; [27],-55.6%
same,inhibition,[5]; [28],-9.18%
same,inhibition,[5]; [29],-36.4%
same,inhibition,[5]; [30],-7.78%
same,inhibition,"[5]; single agent, at 5 µM",-19.6%
same,inhibition,[6]; at 0.5 µM,-81.6% (inactive)
same,inhibition,[6]; [31],-71.8%
same,inhibition,[6]; [32],-130%
same,inhibition,[7]; at 0.5 µM,7.56% (inactive)
same,inhibition,[7]; [33],12%
same,inhibition,[7]; [34],16.9%
same,inhibition,[8]; at 0.5 µM,-15.4% (inactive)
same,inhibition,[8]; [35],-40%
same,inhibition,[8]; [36],-20.8%
same,inhibition,[9]; at 0.5 µM,-25.2% (inactive)
same,inhibition,[9]; [25],-28%
same,inhibition,[9]; [26],-26.8%
same,inhibition,[10]; at 0.5 µM,-18.9% (inactive)
same,inhibition,[10]; [37],-18.5%
same,inhibition,[10]; [38],-17.9%
same,inhibition,[10]; [39],-32%
same,inhibition,[10]; [40],-4.6%
same,inhibition,[11]; [41],1.37%
same,inhibition,[11]; at 0.5 µM,-11% (inactive)
same,inhibition,[11]; [42],10.9%
same,inhibition,[12],12.2% (inactive)
same,inhibition,[12]; [43],9.11%
same,inhibition,[12]; [44],12%
same,inhibition,[13]; at 0.5 µM,-12.5% (inactive)
same,inhibition,[13]; [45],-19.5%
same,inhibition,"[13]; cisplatin combination, at 5 µM",-47.1%
same,inhibition,[13]; [46],-27%
same,inhibition,"[13]; single agent, at 5 µM",-16.6%
same,inhibition,[14]; at 0.5 µM,-12% (inactive)
same,inhibition,"[14]; cisplatin combo, at 5 µM",-15.1%
same,inhibition,[14]; [47],-20.6%
same,inhibition,[14]; [25],-13.2%
same,inhibition,"[14]; single agent, at 5 µM",-49.2%
same,inhibition,[15]; at 0.5 µM,-21.8% (inactive)
same,inhibition,[15]; [22],-10.4%
same,inhibition,[15]; [23],-27.5%
same,inhibition,"[15]; single agent, at 0.05 µM",3.21%
same,inhibition,"[15]; single agent, at 5 µM",-10.2%
C[C@@H]1COCCN1c1cc(C2(S(C)(=O)=O)CC2)nc(-c2cccc3[nH]ccc23)n1,inhibition,[1]; [16],-25.8% (inactive)
same,inhibition,[1]; [17],7.6%
same,inhibition,[1]; [18],5.5%
same,inhibition,[1]; [19],-17.8%
same,inhibition,[1]; [20],-15.1%
same,inhibition,[1]; [21],49.8%
same,inhibition,"[2]; BGB combo, at 5 µM",86.9%
same,inhibition,[2]; at 0.5 µM,36.8% (inactive)
same,inhibition,"[2]; cisplatin combo, at 5 µM",93.4%
same,inhibition,[2]; [22],34.2%
same,inhibition,[2]; [23],50.8%
same,inhibition,"[2]; single agent, at 5 µM",94%
same,inhibition,"[3]; BGB IC20 combo, at 0.005 µM",23.5%
same,inhibition,"[3]; BGB IC40 combo, at 0.005 µM",27.9%
same,inhibition,"[3]; BGB IC40 combo, at 0.05 µM",49.2%
same,inhibition,[3]; at 0.5 µM,-13.7% (inactive)
same,inhibition,"[3]; cisplatin combo, at 0.05 µM",47.4%
same,inhibition,"[3]; cisplatin combo, at 0.5 µM",1.99%
same,inhibition,"[3]; cisplatin combo, at 5 µM",-26.9%
same,inhibition,[3]; [24],12.7%
same,inhibition,[4]; at 0.5 µM,10% (inactive)
same,inhibition,[4]; [19],-3.56%
same,inhibition,[4]; [25],20.8%
same,inhibition,[4]; [26],56.7%
same,inhibition,[5]; at 0.5 µM,20.9% (inactive)
same,inhibition,[5]; [27],21%
same,inhibition,[5]; [28],63.3%
same,inhibition,[5]; [29],29.2%
same,inhibition,[5]; [30],91.9%
same,inhibition,"[5]; single agent, at 5 µM",73.8%
same,inhibition,[6]; at 0.5 µM,20.1% (inactive)
same,inhibition,[6]; [31],11.9%
same,inhibition,[6]; [32],19.4%
same,inhibition,[7]; at 0.5 µM,38% (inactive)
same,inhibition,[7]; [33],11.4%
same,inhibition,[7]; [34],91.1%
same,inhibition,[8]; at 0.5 µM,63.9% (inactive)
same,inhibition,[8]; [35],6.56%
same,inhibition,[8]; [36],-6.75%
same,inhibition,[9]; at 0.5 µM,13.6% (inactive)
same,inhibition,[9]; [25],20.6%
same,inhibition,[9]; [26],51.4%
same,inhibition,[10]; at 0.5 µM,22.5% (inactive)
same,inhibition,[10]; [37],8.94%
same,inhibition,[10]; [38],45.1%
same,inhibition,[10]; [39],30.1%
same,inhibition,[10]; [40],85.8%
same,inhibition,[11]; [41],93.1%
same,inhibition,[11]; at 0.5 µM,65.4% (inactive)
same,inhibition,[11]; [42],117%
same,inhibition,[12],23.1% (inactive)
same,inhibition,[12]; [43],14.4%
same,inhibition,[12]; [44],30.8%
same,inhibition,[13]; at 0.5 µM,17% (inactive)
same,inhibition,[13]; [45],14.1%
same,inhibition,"[13]; cisplatin combination, at 5 µM",58%
same,inhibition,[13]; [46],-18.4%
same,inhibition,"[13]; single agent, at 5 µM",44.6%
same,inhibition,[14]; at 0.5 µM,25.2% (inactive)
same,inhibition,"[14]; cisplatin combo, at 5 µM",34.6%
same,inhibition,[14]; [47],-0.169%
same,inhibition,[14]; [25],44.8%
same,inhibition,"[14]; single agent, at 5 µM",51.4%
same,inhibition,[15]; at 0.5 µM,76.6% (inactive)
same,inhibition,[15]; [22],71%
same,inhibition,[15]; [23],79.1%
same,inhibition,"[15]; single agent, at 0.05 µM",21.8%
same,inhibition,"[15]; single agent, at 5 µM",97.9%
